Measured values published in PubChem BioAssay (Tox21).
Records with an inconclusive call do not appear. Activity calls are given as the source filed them. Unless noted, calls follow the shape of the dose curve; as a rule, active = well fitted curve in the direction sought with a large enough effect in the repeat runs; inconclusive = weak or mixed curves; inactive = no such curve, though single readings can be large; an effect the other way counts as inactive or inconclusive.

Assays:
[1] = A CellTox Green Cytotoxicity Assay to monitor cytotoxicity in HepG2 cells - 8 hour (AID 1224890); also: nearly all actives have a fitted effect of over 45% in size
How it was run: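 Using 1536-well format, dye-containing HepG2 suspension was seeded, allowed 5 h at 37 C/5% CO2, dosed by pintool with compounds, positive and negative controls, and imaged for fluorescence across 40 h.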

[2] = qHTS assay to identify small molecule antagonists of the estrogen receptor alpha (ER-alpha) signaling pathway using the BG1 cell line in the presence of 0.1 nM 17-beta-estradiol - cell viability counter screen (AID 1259241); also: nearly all actives have a fitted effect of over 40% in size
How it was run: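 In this screen, hormone-deprived VM7Luc4E2 cells were seeded at 4,000 per well, dosed with compound and 0.1 nM estradiol final, and incubated 22 hr at 37C and 5% CO2; fluorogenic live-cell protease signal reported viability.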

[3] = qHTS assay to identify small molecule antagonists of the androgen receptor (AR) signaling pathway using the MDA cell line in the presence of 0.5 nM R1881 - cell viability counter screen (AID 1259242); also: nearly all actives have a fitted effect of over 45% in size
How it was run: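 Viability of MDA-kb2 cells was multiplexed with the luciferase AR readout; after 16 hr with compounds and R1881 at 0.5 nM final, CellTiter-Fluor fluorescence was recorded.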

[4] = molecular target: Estrogen receptor (Homo sapiens) (UniProt P03372); experiment: qHTS assay to identify small molecule antagonists of the estrogen receptor alpha (ER-alpha) signaling pathway using the BG1 cell line in the presence of 0.1 nM 17-beta-estradiol (AID 1259244); also: nearly all actives have a fitted effect of over 50% in size
How it was run: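 Estradiol at 0.1 nM (final) stimulates the endogenous ER-alpha of VM7Luc4E2 cells carrying an ERE-driven luciferase; compounds are co-incubated 22 h at 37C and luciferase output quantified by luminescence.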

[5] = qHTS assay to identify small molecule HDAC inhibitors (AID 1259364);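 also: wild-type HCT-116 cells with endogenous class I/II HDAC activity; top concentration of the series differs between compounds; nearly all actives have a fitted effect of over 45% in size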
How it was run: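 Read-out: luminescence of HDAC-Glo I/II reagent, 30 min RT, reflecting class I/II deacetylase activity in whole HCT-116 cells pre-exposed 2 h to DMSO-dissolved compounds.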

[6] = qHTS assay to identify small molecule HDAC inhibitors - cell viability counter screen (AID 1259365); also: series mostly up to about 92 µM; nearly all actives have a fitted effect of over 50% in size
How it was run: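 Measured quantity is CellTiter-Glo luminescence from wild-type HCT-116 cells after compound incubation of 2hr at 37C, 5% CO2; reagent developed 30min at room temperature.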

[7] = qHTS assay to identify small molecule agonists of the sonic hedgehog signaling (Shh) pathway - cell viability counter screen (AID 1259366); also: nearly all actives have a fitted effect of over 50% in size
How it was run: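 In quantitative high-throughput format, 3T3 Gli1-Luc cells were exposed to compounds for 24hr and multiplexed for viability using CellTiter-Fluor, incubated 1hr at 37C before the fluorescence read.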

[8] = qHTS assay to identify small molecule antagonists of the sonic hedgehog signaling (Shh) pathway - cell viability counter screen (AID 1259367); also: nearly all actives have a fitted effect of over 55% in size
How it was run: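 Using CellTiter-Fluor, viability of Gli1-Luc reporter 3T3 cells is read by fluorescence in the wells used for the Shh luciferase assay. Treatment lasts 23 hr with conditioned medium, then reagent 1 hr at 37C.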

[9] = qHTS assay to identify small molecule phospholipidosis (PLD) inducers (AID 1259344; active = well fitted curve in the direction sought with a large enough effect; an effect the other way counts as inactive or inconclusive)
How it was run: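 Fluorescent phospholipid staining (LipidTOX Red) measured by automated microscopy in fixed HepG2 cells after 24 h treatment; nuclei counterstained with Hoechst 33342; amiodarone as reference inducer.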

Measured: Potency

Chain of Estrogen receptor (Homo sapiens) (P03372 whole entry, looked up): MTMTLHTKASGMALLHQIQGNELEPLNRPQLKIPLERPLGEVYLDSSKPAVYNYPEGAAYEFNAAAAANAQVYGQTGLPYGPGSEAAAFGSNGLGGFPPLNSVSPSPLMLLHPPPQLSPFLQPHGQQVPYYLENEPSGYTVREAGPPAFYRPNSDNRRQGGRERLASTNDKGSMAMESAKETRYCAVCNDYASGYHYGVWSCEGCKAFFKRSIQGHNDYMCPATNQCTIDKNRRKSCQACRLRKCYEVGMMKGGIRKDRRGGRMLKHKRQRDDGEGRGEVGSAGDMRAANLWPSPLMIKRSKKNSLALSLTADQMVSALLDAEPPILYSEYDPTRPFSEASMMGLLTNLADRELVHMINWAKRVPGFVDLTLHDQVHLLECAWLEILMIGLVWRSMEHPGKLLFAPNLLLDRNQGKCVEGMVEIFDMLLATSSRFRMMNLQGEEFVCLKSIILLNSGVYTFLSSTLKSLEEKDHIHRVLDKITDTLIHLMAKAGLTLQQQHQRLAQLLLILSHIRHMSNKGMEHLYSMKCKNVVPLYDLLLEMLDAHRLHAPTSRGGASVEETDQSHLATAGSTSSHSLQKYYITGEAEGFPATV

Cc1ccc(C)c(N)c1
not listed: [9]
inactive: all other assays above

CCCCCCCCCC/C=C/C#N
not listed: [9]
inactive: all other assays above

O=C(CCCl)NCc1ccccc1
not listed: [9]
inactive: all other assays above

O=Cc1ccc(F)c(Br)c1
not listed: [9]
inactive: all other assays above

Cc1nnc(SCC2=C(C(=O)O)N3C(=O)[C@@H](NC(=O)Cn4cnnn4)[C@H]3SC2)s1
not listed: [6] | [8]
inactive: all other assays above

CC1(C)O[C@@H]2C[C@H]3[C@@H]4CCC5=CC(=O)CC[C@]5(C)[C@@]4(F)[C@@H](O)C[C@]3(C)[C@]2(C(=O)CCl)O1
not listed: [7]
inactive: all other assays above

CCCOCCC
not listed: [9]
inactive: all other assays above

Oc1ccccc1F
not listed: [9]
inactive: all other assays above

CCOc1ccc(OCC)c(Cl)c1
not listed: [9]
inactive: all other assays above

CC(C)CC(=O)OCc1ccccc1
not listed: [9]
inactive: all other assays above

O=C1C=CC(=O)O1
not listed: [9]
inactive: all other assays above

CC(C)OC(C)C
not listed: [9]
inactive: all other assays above

Cc1cc(NS(=O)(=O)c2ccc(N)cc2)nc(C)n1
inactive: all assays above

C=CCCCCCCCCO
not listed: [9]
inactive: all other assays above
